The structures appear in SMILES notation. The panel holds about 83,000 compounds, 20% with a hit somewhere; the sample as a whole holds those more often.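 How to read the values: 0–100, growth inhibition (40 = 60% inhibited); 0, no net growth; -100 to 0, cell death (-40 = 40% of starting cells died; -100 = all dead).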 A number with no mark means an inactive call. Active and inactive are the calls of the source. The calls were made as follows: active = growth percent below 10; inactive = the rest.

The test deals with HL-60(TB) leukemia. Nature of the test: NCI-60 one-dose screen, 48 h (100 = growth as untreated, 0 = no growth, -100 = all killed). As to conditions: 10 µM unless noted.
In the case of `CCCCCCNC(=O)Oc1ccc(/C(=C(\C)c2ccc(OC)cc2)c2ccc(OCCN(C)C)cc2)cc1`, the growth is 56.3%.

For `Cc1cc(C)c(N2C(=O)CC(Nc3ccc(Cl)cc3Cl)C2=O)c(C)c1` (centres undefined), the growth is 100%.

For `CC[C@@](C)(NC(=O)C(C)(C)NC(=O)[C@@H](NC(=O)[C@@H]1CCCN1C(=O)C(C)(C)NC(=O)[C@H](CC(C)C)NC(=O)CNC(=O)C(C)(C)NC(=O)[C@@H](NC(=O)C(C)(C)NC(=O)[C@H](CCC(N)=O)NC(=O)[C@H](C)NC(=O)C(C)(C)NC(=O)[C@H](C)NC(=O)C(C)(C)NC(=O)[C@H](C)NC(=O)C(C)(C)NC(C)=O)C(C)C)C(C)C)C(=O)N[C@@H](CCC(N)=O)C(=O)N[C@@H](CCC(N)=O)C(=O)N[C@H](CO)CC1CCCCC1`, the growth was -35.2% [5 µM] (active). The value for `Cn1c(SCC(=O)Nc2ccc(-c3nc4ccc([N+](=O)[O-])cc4[nH]3)cc2)nc2ccccc2c1=O` was 91.1%; that for `C#C[C@]1(O)CC[C@H]2[C@@H]3CC=C4c5sc(Nc6nc(C)cc(OC)n6)nc5CC[C@]4(C)[C@H]3CC[C@@]21C` was 12.1%.

As to `CC(=O)c1sc(Nc2cccc(Nc3nc(C)c(C)s3)c2)nc1C`, the growth is 34.2%. On to `O=C(Nc1nc2ccc([N+](=O)[O-])cc2s1)Nc1ccccc1Br`, for which the growth was 37.1%.

As to `CC(=C(c1ccc(OCCN2CCCC2)cc1)c1ccc(OCCN2CCCC2)cc1)c1ccc(Cl)cc1`, the growth is -53.7% (active). The value for `CC(C)(C)Nc1nc2c(OCCc3ccccc3)cccn2c1-c1ccc([N+](=O)[O-])cc1` was 47.4%.
